Calls of active or inactive are those of the source.
Legend:
[1] = E. coli DRC41 culture turbidity changes, primary screen, E. coli filamentation inducer project, strain DRC41, OD650, 48 h (AID 1152);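 further: E. coli MC1000 strain DRC41 lacking acrAB efflux pump and sulA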; conditions: E. coli DRC41 (acrAB sulA), higher = more signal, called active from +8 up or from −8 down
[2] = small-molecule binders of probe aLefty1, primary screen, biochemical, small-molecule microarray, 635/667 nm fluorescence (AID 1153); conditions: higher = more signal;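 further: score merges spot fluorescence with signal-to-noise ratio from the scanned slide images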
[3] = PSAC antagonists in infected red cells, primary screen, cell-based, P. falciparum Indochina, OD700, 1 h (AID 1154); conditions: P. falciparum Indochina infected RBC osmotic lysis, higher = more signal, called active from +8 up or from −8 down
[4] = PSAC antagonists in infected red cells, primary screen, cell-based, P. falciparum Indochina, OD700, 2 h (AID 1155);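 further: lysis reports solute entry through the parasite surface anion channel PSAC; channel blockers reduce lysis of infected cells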; conditions: P. falciparum Indochina infected erythrocytes, osmotic lysis OD700; higher = more signal, called active from +8 up or from −8 down
[5] = osmotic lysis modulators in infected erythrocytes, primary screen, PSAC antagonist project, cell-based, P. falciparum Indochina, OD700, 3 h (AID 1156); conditions: higher = more signal, called active from +8 up or from −8 down
[6] = PSAC antagonists in infected red cells, primary screen, cell-based, P. falciparum Indochina, OD700, 18 h (AID 1157); conditions: P. falciparum Indochina infected erythrocytes, osmotic lysis OD700, 18 h; higher = more signal, called active from +8 up or from −8 down
[7] = modulators of S6 phosphorylation in cells, primary screen, cell-based, A549, cytoblot, luminescence, serum-stimulated (AID 1158); conditions: A549 phospho-S6 cytoblot, 5 h, higher = more signal;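 further: serum-stimulated A549 lung adenocarcinoma cells; signal is phosphorylated S6 detected by cytoblot immunostaining with HRP secondary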
[8] = target: NADPH oxidase 2 (Homo sapiens) (UniProt P04839); assay: NOX2-dependent H2O2 signal modulators, primary screen, NOX inhibitor project, cell-based, HEK293-NOX2, PMA-stimulated, Amplex Red fluorescence (AID 1159); conditions: 45 min, higher = more signal, called active from +8 up or from −8 down; further: test concentration not given here
Sequence of NADPH oxidase 2 (Homo sapiens) (P04839 whole entry, looked up): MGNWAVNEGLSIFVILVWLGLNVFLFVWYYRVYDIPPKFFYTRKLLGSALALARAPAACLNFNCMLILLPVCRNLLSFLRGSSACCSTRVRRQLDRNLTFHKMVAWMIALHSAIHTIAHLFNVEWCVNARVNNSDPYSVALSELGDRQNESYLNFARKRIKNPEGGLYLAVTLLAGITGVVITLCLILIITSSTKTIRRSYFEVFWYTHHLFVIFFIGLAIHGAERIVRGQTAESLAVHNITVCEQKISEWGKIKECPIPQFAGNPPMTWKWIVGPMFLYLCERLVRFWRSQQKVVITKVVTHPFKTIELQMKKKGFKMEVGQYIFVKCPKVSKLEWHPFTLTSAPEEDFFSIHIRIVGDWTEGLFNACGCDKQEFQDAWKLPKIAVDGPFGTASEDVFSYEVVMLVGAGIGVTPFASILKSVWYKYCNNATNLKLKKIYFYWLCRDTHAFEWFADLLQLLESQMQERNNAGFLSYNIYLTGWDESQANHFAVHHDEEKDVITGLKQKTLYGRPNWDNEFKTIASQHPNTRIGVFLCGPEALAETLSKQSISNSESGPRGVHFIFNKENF

[9] = target: NADPH oxidase 4 (Homo sapiens) (UniProt Q9NPH5); assay: NOX4-dependent H2O2 signal modulators, primary screen, NOX inhibitor project, cell-based, HEK293-NOX4, tetracycline-induced, Amplex Red fluorescence (AID 1160); conditions: 45 min, higher = more signal, called active from +8 up or from −8 down
Sequence of NADPH oxidase 4 (Homo sapiens) (Q9NPH5 whole entry, looked up): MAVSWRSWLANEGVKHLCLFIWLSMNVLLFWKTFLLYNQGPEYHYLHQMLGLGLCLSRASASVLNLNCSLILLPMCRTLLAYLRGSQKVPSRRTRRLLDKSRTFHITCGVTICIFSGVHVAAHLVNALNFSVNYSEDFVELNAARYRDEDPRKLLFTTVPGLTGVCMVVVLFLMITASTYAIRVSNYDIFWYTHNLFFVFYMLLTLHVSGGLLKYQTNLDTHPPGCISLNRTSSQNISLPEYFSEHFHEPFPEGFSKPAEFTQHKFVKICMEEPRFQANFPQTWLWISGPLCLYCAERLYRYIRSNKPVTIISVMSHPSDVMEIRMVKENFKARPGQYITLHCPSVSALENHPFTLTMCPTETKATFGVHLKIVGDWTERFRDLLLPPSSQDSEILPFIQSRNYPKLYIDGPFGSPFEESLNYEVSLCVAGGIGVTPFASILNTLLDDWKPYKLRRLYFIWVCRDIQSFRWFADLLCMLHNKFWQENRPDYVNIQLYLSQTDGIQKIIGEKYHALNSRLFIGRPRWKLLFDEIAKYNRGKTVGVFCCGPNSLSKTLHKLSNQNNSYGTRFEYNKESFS

[10] = target: NADPH oxidase 5 (Homo sapiens) (UniProt Q96PH1); assay: NOX5-dependent H2O2 signal modulators, primary screen, NOX inhibitor project, cell-based, HEK293-NOX5, Amplex Red fluorescence (AID 1161); conditions: HEK293-NOX5, ionomycin, 45 min, higher = more signal
Sequence of NADPH oxidase 5 (Homo sapiens) (Q96PH1 whole entry, looked up): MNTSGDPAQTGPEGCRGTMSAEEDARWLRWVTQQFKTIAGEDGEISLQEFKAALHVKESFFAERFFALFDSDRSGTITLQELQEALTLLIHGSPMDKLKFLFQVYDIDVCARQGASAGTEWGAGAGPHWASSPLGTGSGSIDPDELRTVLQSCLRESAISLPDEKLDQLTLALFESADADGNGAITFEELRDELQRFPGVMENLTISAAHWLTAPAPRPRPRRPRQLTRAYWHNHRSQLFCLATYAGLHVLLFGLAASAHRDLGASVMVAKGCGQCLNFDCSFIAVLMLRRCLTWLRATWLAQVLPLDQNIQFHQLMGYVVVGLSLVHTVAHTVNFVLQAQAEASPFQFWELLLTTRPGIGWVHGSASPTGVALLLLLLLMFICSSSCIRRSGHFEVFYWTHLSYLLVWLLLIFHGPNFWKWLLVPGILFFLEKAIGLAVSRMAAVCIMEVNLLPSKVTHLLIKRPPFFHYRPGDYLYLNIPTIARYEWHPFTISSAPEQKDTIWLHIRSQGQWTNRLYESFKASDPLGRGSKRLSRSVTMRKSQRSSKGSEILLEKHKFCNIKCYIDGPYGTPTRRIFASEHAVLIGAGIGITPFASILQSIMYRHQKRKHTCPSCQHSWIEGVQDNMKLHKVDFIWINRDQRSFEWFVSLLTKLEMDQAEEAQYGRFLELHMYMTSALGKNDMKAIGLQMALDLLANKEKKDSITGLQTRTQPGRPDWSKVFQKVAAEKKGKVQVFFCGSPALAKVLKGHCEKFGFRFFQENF

[11] = A549 cell viability effects, profiling panel, calcein-AM fluorescence, 48 h, basal (AID 1162); conditions: higher = more signal; further: test concentration not given here
[12] = adipocyte viability effects, profiling panel, cell-based, 3T3-L1 adipocytes, calcein-AM fluorescence, 48 h, basal (AID 1163); conditions: 3T3-L1 adipocytes viability, higher = more signal; further: test concentration not given here
[13] = HepG2 cell viability effects, profiling panel, calcein-AM fluorescence, 48 h, basal (AID 1164); conditions: higher = more signal; further: test concentration not given here
[14] = MM1S cell viability effects, profiling panel, calcein-AM fluorescence, 48 h, basal (AID 1165); conditions: higher = more signal;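 further: viability of MM1S multiple myeloma cells under basal unstimulated conditions; test concentration not given here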
[15] = basal RPMI8226 viability, no added stimulus, profiling panel, cell-based, calcein-AM fluorescence, 48 h, PK04 Diversity Set (AID 1166); conditions: RPMI8226 myeloma viability, higher = more signal;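 further: cells grown under basal conditions without added stimulus; test concentration not given here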
[16] = basal HepG2 mitochondrial membrane potential changes, profiling panel, cell-based, JC-1 fluorescence, 24 h, 100 nL compound (AID 1167); conditions: higher = more signal; further: test concentration not given here
[17] = basal 3T3-L1 adipocyte mitochondrial potential changes, profiling panel, cell-based, JC-1 fluorescence, 3T3-L1 adipocytes, 24 h, 100 nL compound (AID 1168); conditions: JC-1 mitochondrial fluorescence, higher = more signal, called active from +8 up or from −8 down; further: test concentration not given here
[18] = basal RPMI8226 mitochondrial membrane potential changes, profiling panel, cell-based, JC-1 fluorescence, 24 h, 100 nL compound (AID 1169); conditions: RPMI8226 myeloma, JC-1 mitochondrial potential fluorescence, higher = more signal; further: test concentration not given here
[19] = basal MM1S mitochondrial membrane potential changes, profiling panel, cell-based, JC-1 fluorescence, 24 h, 100 nL compound (AID 1170); conditions: higher = more signal; further: test concentration not given here
[20] = A549 lung cancer cell viability effects, profiling panel, resazurin fluorescence, 24 h, PK04 Diversity Set (AID 1171); conditions: higher = more signal, called active from +8 up or from −8 down; further: test concentration not given here

Structure (SMILES)	z-score [1]	composite z-score [2]	z-score [3]	z-score [4]	z-score [5]	z-score [6]	z-score [7]	z-score [8]	z-score [9]	z-score [10]	z-score [11]	z-score [12]	z-score [13]	z-score [14]	z-score [15]	z-score [16]	z-score [17]	z-score [18]	z-score [19]	z-score [20]
C=CC[C@@H](OC(=O)Nc1ccc(OC)cc1)c1ccc(O)c(F)c1	0.111 (inactive)	0.109	2.93 (inactive)	-0.0384 (inactive)	-1.12 (inactive)	-0.113 (inactive)	-0.386	-6 (inactive)	-2.91 (inactive)	-3.48	-1.78	0.379	-2.39	-2.15	-2.51	-3.67	-1.37 (inactive)	0.122	-1.07	-0.747 (inactive)
COCCOC(=O)N1C(=O)[C@@]2(c3cc(C#CCCO)ccc31)[C@H](C(=O)Nc1nc3ccccc3s1)[C@H]1C(=O)O[C@H](c3ccccc3)[C@H](c3ccccc3)N1[C@@H]2c1ccc(O)cc1	0.0106 (inactive)	0.126	1.41 (inactive)	0.523 (inactive)	1 (inactive)	0.417 (inactive)	0.0869	1.43 (inactive)	0.0581 (inactive)	0.329	-0.378	0.274	0.123	0.0566	-2.06	0.248	0.15 (inactive)	-0.314	-0.471	0.771 (inactive)
CCOC(=O)C1=CC[C@@H](c2ccccc2)N(S(=O)(=O)c2ccc(C)cc2)[C@H]1c1ccccc1	-1.11 (inactive)	0.155	1.97 (inactive)	0.945 (inactive)	0.369 (inactive)	0.24 (inactive)	-0.685	0.18 (inactive)	-0.464 (inactive)	1.75	-0.84	-1.5	-0.634	-1.79	0.229	1.61	-1.29 (inactive)	-1.04	-0.0355	1.44 (inactive)
CCCN1C(=O)[C@@]2(Cc3ccccc31)N=C(c1ccc(OCCCO)cc1)O[C@H]2c1ccccc1	-0.621 (inactive)	0.396	18.6 (active)	3.99 (inactive)	2.49 (inactive)	0.986 (inactive)	-0.408	-0.135 (inactive)	-0.123 (inactive)	-1.61	-1.06	0.526	-1.1	-3.51	-4.16	-0.895	0.201 (inactive)	-1.16	-0.502	-1.11 (inactive)
Cc1ccc(S[C@]2(C(=O)NCC(F)(F)F)CC(=O)N(Cc3cc(C(F)(F)F)cc(C(F)(F)F)c3)[C@@H]2c2ccc(CO)cc2I)cc1	0.168 (inactive)	-0.563	1.71 (inactive)	-0.0111 (inactive)	1.12 (inactive)	0.449 (inactive)	0.837	1.63 (inactive)	-2.46 (inactive)	-1.28	-0.369	-0.37	-0.548	-2.27	-2.64	-0.812	-0.792 (inactive)	-0.366	-0.852	1.19 (inactive)
CCCC[C@@H]1C[C@H]1[C@@H](NC(=O)c1cccs1)c1ccccc1C(F)(F)F	-1.04 (inactive)	0.294	1.89 (inactive)	1.12 (inactive)	-0.37 (inactive)	0.544 (inactive)	-0.423	-1.39 (inactive)	-3.14 (inactive)	-0.173	0.11	-0.556	-0.305	-0.6	-1.72	-2.45	-1.22 (inactive)	-0.307	-1.24	-0.462 (inactive)
COCCOC(=O)N1C(=O)[C@@]2(c3ccccc31)[C@H](C(=O)NC[C@H](O)c1ccccc1)[C@H]1C(=O)O[C@H](c3ccccc3)[C@H](c3ccccc3)N1[C@@H]2c1ccc(O)cc1	0.503 (inactive)	-0.671	1.89 (inactive)	0.74 (inactive)	-0.0724 (inactive)	0.786 (inactive)	0.315	1.22 (inactive)	0.4 (inactive)	0.855	0.0528	2.18	-0.921	-1.12	-3.46	-1.33	-0.221 (inactive)	-1.32	-0.0503	0.0737 (inactive)
CC(C)(C)OC(=O)CC[C@@]1(C(=O)NCC(O)CO)N=C(c2ccc(OCCCO)cc2)O[C@@H]1c1ccccc1CN=[N+]=[N-] (stereo not given in full)	0.399 (inactive)	0.258	25.3 (active)	5.67 (inactive)	0.814 (inactive)	0.936 (inactive)	0.906	1.18 (inactive)	0.87 (inactive)	0.416	1.25	0.478	-0.0162	-0.217	-0.34	0.0542	0.0122 (inactive)	-0.418	1.12	0.0255 (inactive)
O=C1O[C@@H](c2ccccc2)[C@@H](c2ccccc2)N2[C@@H](c3ccc(OCCO)cc3)[C@]3(C(=O)Nc4ccc(C#CC5=CCCCC5)cc43)[C@@H](C(=O)NC[C@H](O)c3ccccc3)[C@H]12	-0.836 (inactive)	1.38	1.96 (inactive)	0.982 (inactive)	-0.607 (inactive)	0.381 (inactive)	-0.164	1.61 (inactive)	0.433 (inactive)	0.469	0.152	1.49	0.348	0.0056	-2.81	-1.93	-0.106 (inactive)	-0.875	-1.24	-0.956 (inactive)

— PubChem BioAssay
